Experimental data taken from the supplement of paper PMC4709259.
Structures can show the parent of a compound that is named as a salt. ± gives the standard deviation.

Legend:
Jurkat [1] = assay: mean cell size (FSC-A) relative to DMSO control (fraction of control); higher = larger cells; conditions: 48 h
Outline: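 Jurkat cells at 600 cells/µl were incubated for 1 h and then treated for 48h with the Enzo Screen-Well FDA Approved Drug Library v2.0 at 25µM, with DMSO at 0.9% (v/v) final. Compounds that reduced counts below 20% of controls were retested in 10-fold dilutions down to 25nM. Cell count and mean cell size, taken as forward scatter area, were measured by flow cytometry relative to solvent-only controls. Each plate carried 6-12 controls, and values are means of 3 biological replicates.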

Jurkat [2] = assay: cell count relative to DMSO control (fraction of control); higher = more cells (less growth inhibition); conditions: 48 h

Row | SMILES | mean cell size (Jurkat [1]) | cell count (Jurkat [2])
1 | CCCCC[C@H](O)/C=C/[C@H]1[C@H](O)CC(=O)[C@@H]1C/C=C\CCCC(=O)O [Dinoprostone] (concentration: 25 µM) | 0.88 ± 0.019 | 0.399 ± 0.11
2 | NC[C@H]1O[C@H](O[C@H]2[C@H](O)[C@@H](O[C@H]3O[C@H](CO)[C@@H](O)[C@H](N)[C@H]3O)[C@H](N)C[C@@H]2N)[C@H](N)C[C@@H]1O [Tobramycin] (concentration: 25 µM) | 1.01 ± 0.054 | 0.65 ± 0.082
3 | Cc1nnc(C(C)C)n1C1C[C@H]2CC[C@@H](C1)N2CC[C@H](NC(=O)C1CCC(F)(F)CC1)c1ccccc1 (stereo in doubt) [Maraviroc] (concentration: 25 µM) | 1 ± 0.044 | 0.668 ± 0.062
4 | OC(CCN1CCCCC1)(c1ccccc1)C1CC2C=CC1C2 (configuration not stated) [Biperiden·HCl] (concentration: 25 µM) | 0.951 ± 0.055 | 0.654 ± 0.12
5 | OCCN1C[C@H](O)[C@@H](O)[C@H](O)[C@H]1CO [Miglitol] (concentration: 25 µM) | 0.994 ± 0.04 | 0.767 ± 0.14
6 | CC1(C)O[C@@H]2C[C@H]3[C@@H]4C[C@H](F)C5=CC(=O)C=C[C@]5(C)[C@H]4[C@@H](O)C[C@]3(C)[C@]2(C(=O)CO)O1 [Flunisolide] (concentration: 2.5 µM) | 0.996 ± 0.021 | 0.893 ± 0.11
7 | Cc1ccc(NC(=O)c2ccc(CN3CCN(C)CC3)cc2)cc1Nc1nccc(-c2cccnc2)n1 [Imatinib Mesylate] (concentration: 25 µM) | 0.968 ± 0.032 | 0.589 ± 0.07
8 | O=P(O)(O)C(Sc1ccc(Cl)cc1)P(=O)(O)O [Tiludronate Disodium] (concentration: 25 µM) | 0.961 ± 0.06 | 0.663 ± 0.15
9 | O=C1CCCC(=O)C1C(=O)c1ccc(C(F)(F)F)cc1[N+](=O)[O-] [Nitisinone] (concentration: 25 µM) | 0.938 ± 0.017 | 0.936 ± 0.1
10 | C[n+]1ccccc1/C=N/O [Pralidoxime Chloride] (concentration: 25 µM) | 1.08 ± 0.037 | 0.959 ± 0.1
11 | Nc1nc(NC2CC2)c2ncn([C@H]3C=C[C@@H](CO)C3)c2n1 [Abacavir Sulfate] (concentration: 25 µM) | 1.1 ± 0.033 | 0.858 ± 0.15
12 | COc1ccc2[nH]c([S@@+]([O-])Cc3ncc(C)c(OC)c3C)nc2c1 [Esomeprazole Potassium] (concentration: 25 µM) | 0.98 ± 0.027 | 0.868 ± 0.081
13 | O=C(c1ccc(OCCN2CCCCC2)cc1)c1c(-c2ccc(O)cc2)sc2cc(O)ccc12 [Raloxifene·HCl] (concentration: 25 µM) | 0.891 ± 0.016 | 0.675 ± 0.044
14 | CO/N=C(\C(=O)N[C@@H]1C(=O)N2C(C(=O)O)=CCS[C@H]12)c1csc(N)n1 [Ceftizoxim·Na] (concentration: 25 µM) | 0.95 ± 0.016 | 1.09 ± 0.073
15 | Fc1ccc([C@@H]2CCNC[C@H]2COc2ccc3c(c2)OCO3)cc1 [Paroxetine·HCl] (concentration: 2.5 µM) | 1.01 ± 0.059 | 0.24 ± 0.057
16 | Cc1nnc(SCC2=C(C(=O)O)N3C(=O)[C@@H](NC(=O)Cn4cnnn4)[C@H]3SC2)s1 [Cefazolin·Na] (concentration: 25 µM) | 0.964 ± 0.048 | 0.768 ± 0.013
17 | COC(=O)[C@H]1[C@H]2C[C@@H]3c4[nH]c5cc(OC)ccc5c4CCN3C[C@H]2C[C@@H](OC(=O)c2cc(OC)c(OC)c(OC)c2)[C@@H]1OC [Reserpine] (concentration: 25 µM) | 0.988 ± 0.025 | 0.616 ± 0.098
18 | C#C[C@]1(O)CC[C@H]2[C@@H]3CCC4=CC(=O)CC[C@@H]4[C@H]3C(=C)C[C@@]21CC [Etonogestrel] (concentration: 25 µM) | 0.997 ± 0.025 | 0.557 ± 0.013
19 | CS(=O)(=O)OCCCCOS(C)(=O)=O [Busulfan] (concentration: 25 µM) | 1.03 ± 0.016 | 0.343 ± 0.046
20 | CC(=O)Nc1nnc(S(N)(=O)=O)s1 [Acetazolamide] (concentration: 25 µM) | 1.04 ± 0.061 | 0.755 ± 0.054
21 | CC(=O)OCC(CCn1cnc2cnc(N)nc21)COC(C)=O [Famciclovir] (concentration: 25 µM) | 0.925 ± 0.053 | 0.465 ± 0.18
22 | CCC[C@H](N[C@@H](C)C(=O)N1[C@H](C(=O)O)C[C@@H]2CCCC[C@@H]21)C(=O)OCC [Perindopril Erbumine] (concentration: 25 µM) | 0.995 ± 0.051 | 0.637 ± 0.091
23 | NNC(=O)c1ccncc1 [Isoniazid] (concentration: 25 µM) | 0.969 ± 0.022 | 0.925 ± 0.019
24 | COc1cccc2c1C(=O)c1c(O)c3c(c(O)c1C2=O)C[C@@](O)(C(=O)CO)C[C@@H]3O[C@H]1C[C@H](N)[C@@H](O)[C@H](C)O1 [Epirubicin·HCl] (concentration: 250 nM) | 1.42 ± 0.022 | 0.206 ± 0.052
25 | NC[C@H](O)c1ccc(O)c(O)c1 [Norepinephrine Bitartrate Monohydrate] (concentration: 25 µM) | 0.967 ± 0.024 | 0.658 ± 0.17
26 | CC1(C)NC(=O)N(c2ccc([N+](=O)[O-])c(C(F)(F)F)c2)C1=O [Nilutamide] (concentration: 25 µM) | 0.954 ± 0.029 | 0.638 ± 0.066

Row | SMILES | mean cell size (Jurkat [1]) | cell count (Jurkat [2])
27 | CO[C@@]12[C@H](COC(N)=O)C3=C(C(=O)C(C)=C(N)C3=O)N1C[C@@H]1N[C@@H]12 [Mitomycin C] (concentration: 2.5 µM) | 1.22 ± 0.059 | 0.257 ± 0.048
28 | CC[C@H](C)C(=O)O[C@H]1C[C@@H](C)C=C2C=C[C@H](C)[C@H](CC[C@@H]3C[C@@H](O)CC(=O)O3)[C@H]21 [Lovastatin] (concentration: 25 µM) | 1.16 ± 0.046 | 0.664 ± 0.15
29 | CC(=O)NCCCS(=O)(=O)O [Acamprosate] (concentration: 25 µM) | 1.05 ± 0.062 | 0.933 ± 0.097
30 | C#C[C@]1(O)CC[C@H]2[C@@H]3CCC4=CC(=O)CC[C@@H]4[C@H]3CC[C@@]21C [Norethindrone] (concentration: 25 µM) | 0.948 ± 0.024 | 0.901 ± 0.084
31 | O=C(O)c1cccnc1 [Niacin (Known As Vitamin B3, Nicotinic Acid And Vitamin Pp)] (concentration: 25 µM) | 0.945 ± 0.053 | 0.426 ± 0.096
32 | CCC(=O)NCC[C@@H]1CCc2ccc3c(c21)CCO3 [Ramelteon] (concentration: 25 µM) | 1.04 ± 0.066 | 0.926 ± 0.11
33 | CC(C)NCC(O)COc1cccc2[nH]ccc12 (configuration not stated) [Pindolol] (concentration: 25 µM) | 0.976 ± 0.065 | 0.644 ± 0.16
34 | O=c1[nH]cnc2c1ncn2[C@H]1CC[C@@H](CO)O1 [Didanosine] (concentration: 25 µM) | 0.9758 ± 0.0048 | 0.462 ± 0.15
35 | O=C(O)C(=O)O.[NH-][C@@H]1CCCC[C@H]1[NH-].[Pt+2] [Oxaliplatin] (concentration: 25 µM) | 1.01 ± 0.034 | 0.326 ± 0.057
36 | NCC(=O)CCC(=O)O [Aminolevulinic Acid·HCl] (concentration: 25 µM) | 0.911 ± 0.013 | 0.638 ± 0.08
37 | CC(C)C[C@H](NC(=O)[C@H](Cc1ccccc1)NC(=O)c1cnccn1)B(O)O [Bortezomib] (concentration: 25 nM) | 0.894 ± 0.064 | 0.112 ± 0.11
38 | COc1cc2nc(N3CCN(C(=O)C4COc5ccccc5O4)CC3)nc(N)c2cc1OC (configuration not stated) [Doxazosin Mesylate] (concentration: 2.5 µM) | 1.01 ± 0.011 | 0.79 ± 0.13
39 | CN1CCC(=C2c3ccccc3C=Cc3ccccc32)CC1 [Cyproheptadine·HCl Sesquihydrate] (concentration: 25 µM) | 0.935 ± 0.027 | 0.762 ± 0.049
40 | Clc1ccc(COC(Cn2ccnc2)c2ccc(Cl)cc2Cl)c(Cl)c1 (configuration not stated) [Miconazole] (concentration: 25 µM) | 0.976 ± 0.04 | 0.586 ± 0.11
41 | CN1CCN(CCCN2c3ccccc3Sc3ccc(C(F)(F)F)cc32)CC1 [Trifluoperazine·HCl] (concentration: 2.5 µM) | 1.072 ± 0.01 | 0.776 ± 0.13
42 | N=C(N)N/N=C/c1c(Cl)cccc1Cl [Guanabenz Acetate] (concentration: 25 µM) | 0.988 ± 0.044 | 0.34 ± 0.13
43 | Cc1[nH]cnc1CN1CCc2c(c3ccccc3n2C)C1=O [Alosetron·HCl] (concentration: 25 µM) | 0.954 ± 0.059 | 0.592 ± 0.12
44 | COCCCC/C(=N\OCCN)c1ccc(C(F)(F)F)cc1 [Fluvoxamine Maleate] (concentration: 25 µM) | 0.973 ± 0.046 | 0.866 ± 0.083
45 | Cc1nc2n(c(=O)c1CCN1CCC(c3noc4cc(F)ccc34)CC1)CCCC2O (configuration not stated) [Paliperidone] (concentration: 25 µM) | 0.985 ± 0.043 | 1.06 ± 0.063
46 | C#C[C@]1(O)CC[C@H]2[C@@H]3CCC4=Cc5oncc5C[C@]4(C)[C@H]3CC[C@@]21C [Danazol] (concentration: 25 µM) | 0.995 ± 0.026 | 0.92 ± 0.08
47 | Nc1nc2[nH]cnc2c(=S)[nH]1 [Thioguanine (6-Thioguanine)] (concentration: 25 µM) | 0.935 ± 0.045 | 1.09 ± 0.061
48 | Cn1c(=O)c2nc[nH]c2n(C)c1=O [Theophylline] (concentration: 25 µM) | 0.947 ± 0.041 | 1.05 ± 0.031
49 | COC(=O)CCC(=O)CN [Methyl Aminolevulinate·HCl] (concentration: 25 µM) | 0.99 ± 0.033 | 0.739 ± 0.074
50 | C[C@H]1O[C@@H](O[C@H]2[C@@H](O)C[C@H](O[C@H]3[C@@H](O)C[C@H](O[C@H]4CC[C@@]5(C)[C@H](CC[C@@H]6[C@@H]5C[C@@H](O)[C@]5(C)[C@@H](C7=CC(=O)OC7)CC[C@]65O)C4)O[C@@H]3C)O[C@@H]2C)C[C@H](O)[C@@H]1O [Digoxin] (concentration: 25 nM) | 0.91 ± 0.065 | 0.175 ± 0.093
51 | O=C(O)C[C@H](O)C[C@H](O)/C=C/c1c(C2CC2)nc2ccccc2c1-c1ccc(F)cc1 [Pitavastatin Calcium] (concentration: 25 µM) | 0.9938 ± 0.0093 | 0.647 ± 0.065
